Consider 37 molecules from publication PMC5540273 (PLoS ONE, 2017).
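Note: KINOMEscan kinase panel screen.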

For this assay, the system named is NEK2. The conditions noted are these: concentration: 1 μM, replicates: in singlicate; n = 1.
Turning to `CN1CCN(Cc2ccc(NC(=O)Nc3ccc(N(C)c4ccnc(Nc5ccc(CS(C)(=O)=O)cc5)n4)cc3)cc2)CC1.Cl` [GW827654], the “%Inh” value turned out to be 0%.
Under `COc1cccc(-c2nc(-c3ccccc3)[nH]c2-c2ccncc2)c1` [SB-610250] stands 0%; under `CN(C)CCNS(=O)(=O)c1ccc(-c2ccnc3[nH]ccc23)cc1` [GSK977620], 0%.
For `N#CC1(c2cccc(C(=O)Nc3cccc(Oc4ccc5nc(NC(=O)C6CC6)sc5n4)c3)c2)CC1`, the “%Inh” value came to 0%.
As for `CCNC(=O)/C=C/c1n[nH]c2cc(Sc3ccccc3C(=O)NC)ccc12`, the “%Inh” value was found to be 0%.
For `CCn1cnc2c(NCc3ccccc3)ncnc21` [SKF-96418] the value was 0%.
Regarding `CN(c1ccc2c(c1)nc(NCc1ccccc1)n2C)c1ccnc(Nc2ccc(CS(C)(=O)=O)cc2)n1.Cl` [GW811603], the “%Inh” value was found to be 0%.
For `Cl.O=C(Nc1ccc(Oc2ccc3[nH]c(NC(=O)c4ccco4)nc3c2)cc1)Nc1cc(C(F)(F)F)ccc1F` [GW683134] the value was 2%.
Under `Nc1ncc(-c2cn[nH]c2)c2scc(-c3ccc4c(c3)CCN4C(=O)Cc3ccccc3)c12` [GSK2593067] stands 85%; under `Cc1ccc(NC(=O)c2ccc(Cl)c(Cl)c2)cc1-c1ccc(C(=O)Nc2ccncc2)cc1` [GSK1398460], 2%.
Under `COC(=O)Nc1nc2ccc(Oc3ccc(NC(=O)Nc4cc(C(F)(F)F)ccc4F)cc3)cc2[nH]1.Cl` [GW654607] stands 0%.
Turning to `COc1ccc(C)c(Nc2ccnc(Nc3ccc(-c4cnc[nH]4)cc3)n2)c1.Cl` [GW784041], the “%Inh” value is reported as 2%.
Consider `CCNc1nccc(-c2c(-c3ccc(F)cc3)ncn2C2CCN(C)CC2)n1`, for which the “%Inh” value came out at 0%.
As for `CS(=O)(=O)c1cccc(CNc2nc(Nc3ccc4c(c3)CCC(=O)N4)ncc2C(F)(F)F)c1`, the “%Inh” value came to 0%.
Turning to `Cc1ccc(NC(=O)c2ccnc(N3CCCCC3)c2)cc1-c1ccc(C(=O)NCC2CC2)cc1` [GW775610], the “%Inh” value is 0%.
Under `CN(C)c1ncnc2nc[nH]c12` [SKF-31736] stands 0%; under `Cc1ccc(Nc2ccnc(Nc3ccc(C)c(F)c3)n2)cc1O.Cl` [GW582868], 1%.
Under `Cc1ccc(O)cc1Nc1ccnc2ccc(C(C)(C)C)cc12` [GW856805] stands 9%.
As to `Cn1cc(-c2ccc3c(c2)CCN3C(=O)Cc2cc(F)cc(C(F)(F)F)c2)c2c(N)ncnc21` [GSK2635225], the “%Inh” value is given as 18%.
In the case of `CN(c1ccc(F)c(NC(=O)c2cccc(OC(C)(C)C#N)c2Cl)c1)c1ccc2nc(NC(=O)C3CC3)sc2n1`, the “%Inh” value is given as 0%.
For `CC(C)NCC(Cc1ccccc1)NC(=O)c1cc(Br)c(-c2ccnc3[nH]ccc23)s1.Cl.Cl` (stereo not shown) [GSK1383281], the “%Inh” value worked out at 13%.
Under `CCOc1nccc(-c2c(-c3ccc(F)cc3)ncn2C2CCNCC2)n1` [SB-249175] stands 0%; under `CN(C)CCOc1ccc(-c2cc(-c3ccc(Cl)c(O)c3)c(-c3ccncc3)[nH]2)cc1.Cl.Cl` [SB-684387], 14%.
For `O=C(O)C(F)(F)F.O=c1[nH]ccc2nc(N[C@@H]3CCNC3)nc(Nc3cc(Cl)cc(Cl)c3)c12` [GSK2188764] the value was 23%; for `CNc1nccc(-c2ccc3c(N)n[nH]c3c2)n1` [GSK2206003], 2%.
For `CC(C)c1nc(-c2ccc(F)c(NS(=O)(=O)c3c(F)cccc3F)c2)c(-c2ccnc(Nc3ccc(N4CCOCC4)nc3)n2)s1` [GSK1804250] the value was 31%; for `Cc1ccc(-c2ccc3occ(-c4ccc(S(C)=O)cc4)c3c2)nn1` (stereo not shown), 0%.
Take `Nc1ncnc2scc(-c3ccc(NC(=O)Cc4cc(F)ccc4F)cc3)c12.O=C(O)C(F)(F)F` [SB-731254-M]: the “%Inh” value is recorded as 24%.
In the case of `COc1cc(Nc2nccc(N3CCC(NC(=O)Nc4ccc5c(c4)OCO5)C3)n2)cc(OC)c1OC` (stereo not shown) [GSK1379766], the “%Inh” value is recorded as 20%.
For `O=C(Nc1n[nH]c2cc(-c3cccs3)ccc12)C1CC1` [SB-731284] the value was 0%; for `Fc1cc(Cl)ccc1Nc1ccnc2cc(-c3ccc(CN4CCSCC4)o3)ccc12` [GW560106], 1%; for `COc1cccc(CC(=O)N2CCc3cc(-c4cn(C)c5ncnc(N)c45)ccc32)c1` [GSK2608899], 74%.
For `COc1ccc(C2=C(Nc3cccc(O)c3)C(=O)NC2=O)cc1` [SB-390766] the value was 0%; for `Cc1ccc(O)cc1Nc1ccnc2cc(-c3ccc(CN4CCCCC4)o3)ccc12` [GW557777], 11%; for `Cc1ccc(C)c(NC(=O)Nc2ccc(C)c(-c3ccc(C(=O)Nc4ccncc4)cc3)c2)c1` [GSK1398473], 1%.
Under `Cc1cc(-c2ccnc(Nc3cccc(C#N)c3)n2)cc(C)c1O` [GSK1440913] stands 0%.
In the case of `Nc1ncc(-c2ccc3nccc(-c4ccncc4)c3c2)cc1S(=O)(=O)N1CCCCC1` [GSK1693850], the “%Inh” value worked out at 8%.
